Source: PubChem BioAssay AID1159580 (chemical genetic matrix, 2015)
About 2,000 (36%) of roughly 5,500 compounds were called active. Roughly 18% stayed inconclusive and do not appear here. Cut-off read from the data, not from the text of the source: active = normalized growth mostly below about 0.91 (no sharp cut-off); inconclusive = no clear call, values can overlap the other calls; inactive = mostly above about 0.92. The list shows a part of the results.

Assay: chemical genetic growth profiling, strain panel (AID 1159580);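 note: tested at 20 µM; growth read once vehicle control cultures reached saturation at 30 °C; 1 = growth at the plate median or of vehicle wells; lower values mean less growth of the strain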
Conditions: S. cerevisiae deletion strains, growth OD

Measured: normalized growth

COc1cc(C(O)CO)ccc1O (stereo not drawn)
inactive: locus YAL040C, strain CLN3, active compounds read low 0.993 | locus YCL061C, strain MRC1 (second series), active compounds read low 0.985 | locus YDR363W, strain ESC2, active compounds read low 0.995 | locus YER002W, strain NOP16, active compounds read low 0.988 | locus YGR078C, strain PAC10, active compounds read low 0.982 | locus YNL128W, strain TEP1, active compounds read low 0.991 | locus YNL153C, strain GIM3, active compounds read low 1.04 | locus YNL175C, strain NOP13, active compounds read low 0.998 | locus YNL197C, strain WHI3, active compounds read low 1 | locus YNL224C, strain SQS1, active compounds read low 0.988 | locus YNL322C, strain KRE1, active compounds read low 0.992 | locus YOR083W, strain WHI5 (second series), active compounds read low 1.08 | locus YPL055C, strain LGE1, active compounds read low 0.968
